# ALOX12 inh = ALOX12 (human) lipoxygenase inhibition; P18054; purified 12hLO, xylenol orange hydroperoxide absorbance; Potency, µM (top dose mostly 108 µM), inactives show at the highest dose activity change, negative = inhibition, actives largely listed as inhibitors; 580,000 tested, 1.1% active; AID 1671190
#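 Purified human 12hLO at 150 nM in 25 mM Hepes, 0.01% Triton X-100, pH 7.0, preincubated 15 min at room temperature with compound. Reaction started with 40 uM arachidonic acid, 30 min at room temperature. Hydroperoxide measured by Fe-xylenol orange, 573/405 nm absorbance ratio.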
# TDP1 cell CPT = growth inhibition of DT40 Tdp1-/-;hTDP1 cells with camptothecin (screen for TDP1 inhibitors). Potency, µM (top dose mostly 46.2 µM), for the others: at the top dose activity change, negative = growth inhibition, most hits filed as inhibitors. chicken DT40 Tdp1-/-;hTDP1 cells + 20 nM CPT, ATP luminescence, 48 h. AID 686979. 420,000 tested, 12% active; further: nearly all actives have a fitted effect of over 55% in size
#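 Chicken DT40 Tdp1-/- cells complemented with human TDP1, 400 cells/well, exposed to compounds plus 20 nM camptothecin for at least 48 h at 37 C; viability read as ATP content by CellTiter-Glo luminescence.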
# TDP1 cell noCPT = qHTS for Inhibitors of human tyrosyl-DNA phosphodiesterase 1 (TDP1): qHTS in cells in absence of CPT; DT40 Tdp1-/- hTDP1 cells, no CPT, ATP luminescence, 48 h; Potency, µM (top dose mostly 46.2 µM), for inactives: at the highest dose activity change, negative = growth inhibition, actives largely listed as inhibitors; 420,000 tested, 15% active; AID 686978, 2013; further: nearly all actives have a fitted effect of over 55% in size
#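 DT40 Tdp1-/-;hTDP1 cells, no CPT (DMSO vehicle only), 400 cells/well; compounds pin-transferred; ≥48 hr, 37 °C; CellTiter-Glo 30 min RT dark, luminescence read.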
# Gal4-VP16 FLuc = counter-screen for ROR gamma inhibitors: Gal4-VP16 reporter | Drosophila S2 Gal4-VP16 UAS-luciferase, luminescence, 20 h | Potency, µM (series often up to 53.6 µM), for the others: at the top dose activity, negative = inhibition, actives largely listed as inhibitors | 310,000 tested, 3.5% active | AID 2546;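 further: Gal4-VP16 expression switched on by copper sulfate through the metallothionein promoter; nearly all actives have a fitted effect of over 50% in size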
# RORg inh = ROR gamma (mouse) transcription inhibition; Drosophila S2 Gal4-RORgamma UAS-luciferase reporter, 20 h; Potency, µM (titrated, usually from 53.6 µM), for inactives: at the highest dose activity change, negative = inhibition, most hits filed as inhibitors; 310,000 tested, 5.4% active; AID 2551; further: nearly all actives have a fitted effect of over 60% in size
# Target sequence (P51450 whole entry, looked up, the tested form may be a part): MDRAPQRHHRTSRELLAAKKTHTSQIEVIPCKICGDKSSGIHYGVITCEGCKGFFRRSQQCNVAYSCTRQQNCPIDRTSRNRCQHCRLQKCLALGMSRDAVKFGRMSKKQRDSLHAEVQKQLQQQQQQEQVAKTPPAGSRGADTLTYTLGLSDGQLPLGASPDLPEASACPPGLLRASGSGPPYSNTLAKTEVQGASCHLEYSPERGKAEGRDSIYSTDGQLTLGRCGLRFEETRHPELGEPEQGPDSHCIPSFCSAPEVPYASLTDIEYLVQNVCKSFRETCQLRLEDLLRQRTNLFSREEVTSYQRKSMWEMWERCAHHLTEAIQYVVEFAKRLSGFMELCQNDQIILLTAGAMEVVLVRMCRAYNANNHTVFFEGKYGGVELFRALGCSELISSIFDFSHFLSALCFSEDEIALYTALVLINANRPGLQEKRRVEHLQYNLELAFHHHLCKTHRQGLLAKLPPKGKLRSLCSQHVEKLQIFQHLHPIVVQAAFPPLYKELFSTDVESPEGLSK
#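 Luciferase reporter read in Schneider cells carrying Gal4-RORγ (mouse) and UAS-Photinus luciferase; cells given compound 1 h before 700 uM copper sulfate induction, then incubated 20 h at ambient temperature.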
# ELG1 DNA repair = ELG1-dependent DNA repair inhibition; HEK293T ELG1-luciferase reporter, luminescence, 16 h; DNA damage induced by 5-fluorouridine; Potency, µM (highest dose often 46.1 µM), for the others: top-dose activity change, negative = inhibition, usual class: inhibitors; 330,000 tested, 2.3% active; AID 504467; further: nearly all actives have a fitted effect of over 55% in size
#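 In this reporter screen, reduction of luminescence relative to DMSO vehicle indicated activity. Compounds and 5-fluorouridine were added together to 2,000 cells per well, incubated for 16 hr at 37 °C, then developed with ONE-Glo.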
# An asterisk follows results filed as active; ? = inconclusive; nt = no result shown; [ ] = dose if it differs, or a comment. A selection: hits, their analogues and other compounds. The true share with any hit is near 15%. The call rests on the fitted dose curve; in most records, active means well fitted curve in the direction sought with a large enough effect; inconclusive means small, poorly fitted or top-dose-only effect, or another doubt; inactive means no such curve, though single readings can be large; an effect the other way counts as inactive or inconclusive. On the % scale 0 is the no-effect control and ±100 the full control effect; potency means the concentration at half of the fitted maximal effect.
SMILES,ALOX12 inh,TDP1 cell CPT,TDP1 cell noCPT,Gal4-VP16 FLuc,RORg inh,ELG1 DNA repair
CCOC(=O)N1CCN(S(=O)(=O)c2ccc(C)c(C)c2)CC1,14.2%,?,?,1.3%,-15.7%,-3.5%
O=Cc1ccc(O)c2ncccc12,nt,0.651µM*,0.581µM*,0.562µM*,1µM*,2.31µM*
COc1cc(OC)c(NC(=O)C(C)n2nc(-c3ccccc3)c3c(c2=O)CCCC3)cc1Cl (stereo not drawn),-7.6%,nt,nt,nt,nt,nt
CCOC(=O)N1CCC(N(CCN(C)C)C(=S)Nc2cc(Cl)cc(Cl)c2)CC1,4.1%,-2.1%,-1.8%,?,10µM*,?
Cc1cccc(C)c1NC(=O)CN1CCN(C/C=C/c2ccccc2)CC1,3.4%,?,?,nt,nt,nt
COc1ccccc1-c1cnc2c(Nc3cccc(OC(F)(F)C(F)F)c3)nccn12,-8.4%,?,?,nt,nt,nt
CS(=O)(=O)Oc1ccc2c(c1)O/C(=C\c1cccc([N+](=O)[O-])c1)C2=O,nt,-3.9%,-12.1%,-8.1%,6.7%,18.3µM*
COc1ccc(Cl)cc1N=Cc1c(O)cc(C)oc1=O,-9.7%,-5.8%,-3.5%,nt,nt,nt
Cc1cc(OCC(=O)Nc2sc3c(c2C(=O)N2CCOCC2)CCCC3)ccc1Cl,-2.6%,nt,nt,nt,nt,nt
COc1cccc(CNc2sc3c(c2C(=O)Nc2ccc(OC)cc2OC)CCC3)c1,5.2%,13µM*,20.6µM*,nt,nt,nt
COCCn1nnnc1C(c1cc2cc(OC)ccc2[nH]c1=O)N1CCC(Cc2ccccc2)CC1 (stereo not drawn),-39.0%,14.6µM*,23.1µM*,-7.4%,0.3%,?
Cc1ccc(NC(=O)c2ccc(C(F)(F)F)cc2)c(F)c1,1.5%,nt,nt,nt,nt,nt
O=C(C1CCN(Cc2ccc(Cl)cc2)CC1)N1CCN(C(c2ccccc2)c2ccccc2)CC1,?,?,11.6µM*,?,?,-10.1%
O=C(O)c1ccc(-c2ccccc2)cc1F,-7.1%,nt,nt,nt,nt,nt
Cc1[nH]n(-c2ccccc2)c(=S)c1C=NCCCN=Cc1c(C)[nH]n(-c2ccccc2)c1=S,11.2µM*,?,-16.9%,1.78µM*,0.631µM*,?
Cc1cccn2c(=O)c3cc(C(=O)NC4CCCCC4)c(=N)n(Cc4ccc(F)cc4)c3nc12,0.9%,8.2µM*,14.6µM*,-5.4%,-23.0%,-4.6%
COc1ccc(NC(=O)Cn2c(-c3ccc(Cl)cc3)nc(C)cc2=O)cc1OC,9.4%,nt,nt,nt,nt,nt
CCC(C)c1ccc(C(N)C(C)C)cc1 (stereo not drawn),5.3%,nt,nt,nt,nt,nt
Cc1cccn2c(=O)c3cc(C(=O)NCCN4CCOCC4)c(=N)n(CCN4CCOCC4)c3nc12,?,-1.6%,-21.2%,-3.8%,-17.2%,18.6%
O=C(NCCSCc1cccs1)C1CC1,-24.1%,nt,nt,nt,nt,nt
CC(=O)Nc1ccc(Nc2nc3ccccc3nc2NS(=O)(=O)c2ccc(Cl)c([N+](=O)[O-])c2)cc1,?,7.31µM*,5.8µM*,nt,nt,nt
C[C@@H](CCc1ccc(O)cc1)NCCc1ccc(O)c(O)c1,?,5.96µM*,10.6µM*,-4.3%,-22.8%,nt
COc1ccc(CCNC(=O)C(=O)NCC2OCCN2S(=O)(=O)c2ccc(Cl)cc2)cc1OC (stereo not drawn),-0.5%,?,18.4µM*,?,-14.4%,?
CCN(CC)C(=O)COC(=O)c1ccccc1NC(=O)c1ccco1,5.8%,nt,nt,nt,nt,nt
Cc1cccc(NC(=O)c2ccc(C3SCC(=O)N3CCc3ccccc3)cc2)c1 (stereo not drawn),2.5%,?,?,?,?,25.9µM*
SMILES,ALOX12 inh,TDP1 cell CPT,TDP1 cell noCPT,Gal4-VP16 FLuc,RORg inh,ELG1 DNA repair
COCC(=O)c1[nH]c2ccccc2c1C,0.0%,25.9µM*,?,2.4%,2.0%,4.7%
CCSc1nnc2n1C(C)(C)Cc1ccccc1-2,0.0%[57.4 µM],-1.8%,-0.4%,9.2%,0.5%,19.8%
COc1ccc(CN[C@H]2CS(=O)(=O)C[C@@H]2S(=O)(=O)c2cccs2)cc1,39.0%,nt,nt,nt,nt,nt
CC(C)C1=NN(C(=O)c2ccccc2)C(O)(C(C)(C)C)C1 (stereo not drawn),-11.6%,?,6.51µM*,?,4.47µM*,?
O=C1CC(c2cccc(Cl)c2)CC2=C1C=Nc1ccccc1N2 (stereo not drawn),-11.1%,nt,nt,nt,nt,nt
NS(=O)(=O)c1ccc(NC(=S)NC2CCCCC2)cc1,?,-12.4%,10.5%,4.2%,6.2%,0.7%
Cc1nnc(SCCn2c(N3CCN(Cc4ccccc4)CC3)nc3c2c(=O)[nH]c(=O)n3C)s1,0.1%,-4.2%,-20.4%,-3.4%,11.1%,?
CCOc1ccc(NS(=O)(=O)c2ccsc2C(=O)OC)cc1,4.6%,nt,nt,nt,nt,nt
CCOc1ccc(OCCCC(=O)Nc2cc(S(=O)(=O)N3CCOCC3)ccc2N2CCOCC2)cc1,?,?,-22.5%,nt,nt,nt
CC(=O)Nc1ccc2nc(SCC(=O)NCCOc3ccccc3)sc2c1,1.7%,14.6µM*,14.6µM*,22.5%,?,-23.9%
Cc1cc(NC(=O)CNc2cc(S(=O)(=O)N3CCCCC3)ccc2Oc2ccccc2)no1,16.2%,nt,nt,nt,nt,nt
NC(Cc1ccc(F)cc1)c1csc(Nc2ccc(C(F)(F)F)cn2)n1 (stereo not drawn),?,13µM*,9.2µM*,nt,nt,nt
CC(=O)N1CCC(C(=O)N2CCCCCCNC(=O)[C@@H]3CCCC[C@@H]32)CC1,23.8%,nt,nt,nt,nt,nt
Cc1ccc(/C=C/C(=O)N(Cc2cccs2)C2CCS(=O)(=O)C2)cc1 (stereo not drawn),30.2%,?,20.6µM*,-3.6%,33.3%,2.0%
CC(C)(C)NC(=O)C(=O)NNC(=O)c1cccc(Br)c1,0.1%,7.7%,0.4%,?,?,?
CCOC(=O)c1[nH]c2ccccc2c1NC(=O)c1ccc(S(=O)(=O)N2CCCCC2)cc1,-6.7%,?,23.1µM*,-0.6%,18.7%,-11.8%
Cc1cc(C)c2c(=O)n(CC(=O)Nc3ccc(Cl)cc3)sc2n1,1.26µM*,4.11µM*,2.59µM*,12.6µM*,?,19.6%
O=C(NCCc1nc2ccccc2n1Cc1ccc(Cl)cc1Cl)c1ccco1,-23.3%,1.84µM*,1.84µM*,nt,nt,nt

# Compound activity as filed in PubChem BioAssay.
